The text below walks through data of PubChem BioAssay AID2472 (National Center for Advancing Translational Sciences (NCATS), 2010).

“And” between values parts separate entries of the source, which are not always exact repeats. Identical values can stand only once. Screen size: about 290,000 compounds; about 2,000 (0.69%) were called active. No stated cut-off is given here; in the data, active means activity change below about -30%; inactive means the rest, inconclusive results apart. The list comes from a sample in which actives are over-represented; it also holds similar structures and randomly drawn compounds. The source holds several records for some structures; these can differ, active in one and inactive in another.
On the % scale 0 is the no-effect control and ±100 the full control effect.

The assay in a line: qHTS Assay for Inhibitors of Fructose-1,6-bisphosphate Aldolase from Giardia Lamblia: Coupling assay counterscreen. The following applies: coupling enzyme system counterscreen, AmpLite Red fluorescence; at 58.2 µM (top of the series). The essentials:
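Activity here indicates interference with the coupling reaction, not aldolase inhibition. Compounds at 57.5 uM final met coupling enzymes for 10 min at RT; substrate and AmpLite Red detection followed, with a 525/598 nm fluorescence read after 20 min.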
A general note: In qHTS, concentration-response curves come from the screen itself.
For `O=C(CCCn1c(SCC(=O)c2ccccc2)nc2ccccc2c1=O)NCC1CCCO1` (configuration not stated), the activity change, negative = inhibition was -0.079% (inactive). The figure for `CCCN1[C@H](C(=O)OC)C[C@@]2(O)[C@@H](O)[C@@H](O)[C@@H](O)C[C@@H]12` is -12.1% (inactive); for `O=[N+]([O-])c1cccc2ncccc12` it is 0.0628% (inactive). Consider `Cc1[nH][nH]c(=O)c1C(c1ccc2c(c1)OCO2)c1c(C)[nH][nH]c1=O`, for which the activity change, negative = inhibition is -3.39% (inactive).

Turning to `CCOC(=O)C1=C(c2ccc(OC)cc2)C(=O)c2ccccc2C1=O`, the activity change, negative = inhibition is -63.5% (active). For `CCOc1ccc(N(C)Cc2cc(=O)oc3ccc(OC)cc23)cc1`, the activity change, negative = inhibition is -3.63% (inactive). For `Cc1cc(Br)ccc1NC(=S)NC1CCCC1` the value was 2.32% (inactive); for `CCCCC1=CC2=CC(=O)C(C)(OC(=O)CC)C(=O)C2=CN1CCCOC(C)C` (configuration not stated), -25% (inactive) and -18.1% (inactive). The figure for `CCC(C)NC(=O)c1c(N)n(/N=C/c2cccs2)c2nc3ccccc3nc12` (configuration not stated) is 5.17% (inactive); for `COC(=O)CCCC1=CC2=CC(=O)C(C)(OC(=O)c3cccs3)C(=O)C2=CN1CC(C)C` (configuration not stated) it is -16.4% (inactive) and -34.8% (active); for `CCOC(=O)c1c(C)[nH]c(C(=O)NCc2ccccc2OC)c1C` it is 6.66% (inactive).

In the case of `CC(C)(C)OC(=O)NCCCCC1=CC2=CC(=O)C(C)(OC(=O)c3cccs3)C(=O)C2=CO1` (configuration not stated), the activity change, negative = inhibition was 0.595% (inactive). The figure for `COc1ccc(Cl)cc1NC(=O)COC(=O)C(CC(C)C)N1C(=O)C2CC=CCC2C1=O` (configuration not stated) is -0.682% (inactive); for `Cc1ccc(/C=C(\C#N)C(=O)Nc2cccc3ncccc23)o1` it is -39% (active).

With `Cc1cccc(OCCC(=O)Nc2ccccc2C(N)=O)c1`, the activity change, negative = inhibition was -1.3% (inactive). For `COc1cccc(C(=O)CC(=O)C(=O)Nc2ccc([N+](=O)[O-])cc2C)c1` the value was -0.191% (inactive).

As for `CCCCC/C=C\C/C=C\C/C=C\CCCCCCC(N)=O`, the activity change, negative = inhibition is 2.69% (inactive). For `O=C(CSc1cccc[n+]1[O-])c1ccc(-c2ccccc2)cc1` the value was -0.455% (inactive).

Take `Cc1ccc(C(=O)Nc2cccc3ncccc23)cc1[N+](=O)[O-]`: the activity change, negative = inhibition was 0.485% (inactive). For `N#CC1=C(N)Oc2n[nH]c(CSc3ccccc3)c2C12C(=O)Nc1ccccc12` (configuration not stated) the value was -1.05% (inactive); for `O=C(Nc1nnc(-c2ccccc2F)s1)c1ccccc1F`, -1.59% (inactive). Regarding `COc1ccc2cc(S(=O)(=O)Nc3ccccn3)ccc2c1`, the activity change, negative = inhibition is 0.329% (inactive). For the compound `CC1(C)Cc2ccccc2-c2[nH]c(=S)[nH]c(=O)c21`, the activity change, negative = inhibition is 2.14% (inactive). Turning to `CCN(CC)c1ccc2oc(=O)c(C)nc2c1`, the activity change, negative = inhibition was -46.3% (active).

Regarding `Cn1c(=O)c2cn(-c3cccc4ccccc34)cc2n(C)c1=O`, the activity change, negative = inhibition was -34.2% (active). The figure for `COc1ccc(C2/C=C\CN(Cc3ccco3)C(C)C(=O)N2Cc2ccc(F)cc2)cc1` (configuration not stated) is -1.36% (inactive). For `C=C(C(C)=O)C(O)c1cccs1` (configuration not stated) the value was 2.11% (inactive); for `O=C(CN1CCOCC1)N/N=C/c1ccc(-c2ccc(Br)cc2)o1`, -3.01% (inactive). For `Oc1cc2c(cc1O)CN(C(=S)NCCc1ccc(Cl)cc1)CCC2` the value was -10.5% (inactive). In the case of `O=C(/C=C/c1ccc(N2CCOCC2)cc1)c1ccccc1`, the activity change, negative = inhibition is -2.68% (inactive). In the case of `C#CCN1C(=O)C(O)(CC(=O)c2cc(OC)ccc2OC)c2ccccc21` (configuration not stated), the activity change, negative = inhibition is 2.24% (inactive). On to `COc1ccc2c(c1)C=CC1(O2)N(CCO)c2ccccc2C1(C)C` (configuration not stated), for which the activity change, negative = inhibition is -47.2% (active). `CCN(CC)c1ccc(/C=N/Nc2nc(C)cc(C)n2)c(O)c1`: the activity change, negative = inhibition is -8.39% (inactive). Regarding `NCCCNCCCCN(CCCN)/[N+]([O-])=N/O`, the activity change, negative = inhibition was 1% (inactive). The figure for `CC(C)(C)c1ccc(SCCc2ccncc2)cc1` is 1.38% (inactive). The figure for `COc1ccccc1OCc1nnc(SCC(N)=O)n1-c1ccccc1` is -0.0181% (inactive); for `Cc1ccc2cc3cc(C(=O)N4CCCCCC4)oc3nc2c1` it is -75.9% (active). The figure for `CC(C)(C)OC(=O)NCCCC1=CC2=CC(=O)C(C)(OC(=O)c3ccco3)C(=O)C2=CO1` (configuration not stated) is -0.316% (inactive).

Regarding `Cc1ccc(C(=O)N(CC(=O)NC2CCCC2)c2ccc(F)cc2)s1`, the activity change, negative = inhibition was -3.12% (inactive).

As to `Nc1ccc2nc3c(=O)[nH]c(=S)[nH]c3nc2c1`, the activity change, negative = inhibition was -35.7% (active). For `CCN(CC)CCn1c(N)c(S(=O)(=O)c2ccccc2)c2nc3ccccc3nc21` the value was 2.05% (inactive). On to `CCOC(=O)c1ccccc1NC(=O)COC(=O)CCC(=O)N1CCOCC1`, for which the activity change, negative = inhibition is 1.14% (inactive). In the case of `CCCc1c(C(=O)Nc2ccc(F)cc2)cnn1-c1ccccc1`, the activity change, negative = inhibition was -6.8% (inactive). The figure for `C[n+]1ccc(/C=C/c2c[nH]c3ccccc23)cc1` is -48.5% (active). The figure for `O=C1CN(Cc2ccccc2)S(=O)(=O)c2ccccc21` is 13.2% (inactive); for `COc1ccc(CNC(=O)Cc2ccc(-c3ccccc3)cc2)cc1OC` it is 0.562% (inactive); for `COc1ccc(/C=N/Nc2nc3ccccc3c(=O)[nH]2)cc1` it is 0.889% (inactive).

In the case of `CC(C(=O)NCCc1ccc(S(N)(=O)=O)cc1)N1C(=O)CC(C)(C)Sc2ccccc21` (configuration not stated), the activity change, negative = inhibition was 5.69% (inactive). The figure for `CCc1ccccc1NC(=O)CN(C)C(=O)COc1ccc(C)nc1[N+](=O)[O-]` is -2.08% (inactive); for `CS(=O)(=O)c1sc2nc(-c3ccccc3)cc(-c3ccccc3)c2c1N` it is 1.12% (inactive). The figure for `Cc1cccc2[nH]c(CN(C)C(=O)C3CCC(=O)N(CCc4ccccc4)C3)nc12` (configuration not stated) is 2.15% (inactive); for `Cc1ccc(OCC(=O)NCCCNC(=O)c2cccnc2)cc1C` it is -0.615% (inactive); for `O=C1C(Cl)=C(N2CCOCC2)C(=O)N1c1ccccc1` it is 4.18% (inactive).

On to `COc1ccc(OC)c(C(c2nnnn2C(C)(C)C)N2CCc3ccccc3C2)c1` (configuration not stated), for which the activity change, negative = inhibition is -0.0178% (inactive). Turning to `COc1ccc(S(=O)(=O)/N=C2\C=C(NS(=O)(=O)c3ccccc3)C(=O)c3ccccc32)cc1`, the activity change, negative = inhibition is -39.6% (active).

Take `COc1cccc(-c2coc3cc4oc(=O)c(CC(=O)O)c(C)c4cc23)c1`: the activity change, negative = inhibition was 12.3% (inactive). For `CCCCC/C=C\C/C=C\CCCCCCCCCC(=O)NCC(=O)O` the value was 1.59% (inactive); for `Cc1cc(C(=O)N/N=C/c2ccccn2)c2ccccc2n1`, 0.262% (inactive); for `COCCn1nnnc1C(c1cc2ccc(OC)cc2[nH]c1=O)N1CCc2ccccc2C1` (configuration not stated), -47.7% (active). `COc1ccccc1S(=O)(=O)c1c(C)cc(C)[nH]c1=O`: the activity change, negative = inhibition is 0.55% (inactive).

With `COC(=O)CCCC1=CC2=CC(=O)C(C)(OC(=O)c3cccs3)C(=O)C2=CN1c1cccc(C#N)c1` (configuration not stated), the activity change, negative = inhibition was -7% (inactive) and -4.26% (inactive). The figure for `COCCN1C=C2C(=O)C(C)(OC(=O)C3CCCC3)C(=O)C=C2C=C1c1ccsc1` (configuration not stated) is -33.6% (active) and -32.5% (active).
